Data as given in the supplement of paper PMC12819154, “High-throughput peptide-centric local stability assay extends protein–ligand identification to membrane proteins, tissues and bacteria” (Nature Structural & Molecular Biology, 2025).

Compound: CN[C@@H]1C[C@H]2O[C@@](C)([C@@H]1OC)n1c3ccccc3c3c4c(c5c6ccccc6n2c5c31)C(=O)NC4 [staurosporine]
Assay: log2 fold change of tryptic peptide abundance, ligand vs vehicle (limited proteolysis) (log2 ratio); higher = more trypsin-susceptible (destabilized)
Details: ligand concentration: 20 uM; sample: mouse liver crude lysate; replicate design: treated separately

Sequence of UniProt P43142 (P43142 whole entry): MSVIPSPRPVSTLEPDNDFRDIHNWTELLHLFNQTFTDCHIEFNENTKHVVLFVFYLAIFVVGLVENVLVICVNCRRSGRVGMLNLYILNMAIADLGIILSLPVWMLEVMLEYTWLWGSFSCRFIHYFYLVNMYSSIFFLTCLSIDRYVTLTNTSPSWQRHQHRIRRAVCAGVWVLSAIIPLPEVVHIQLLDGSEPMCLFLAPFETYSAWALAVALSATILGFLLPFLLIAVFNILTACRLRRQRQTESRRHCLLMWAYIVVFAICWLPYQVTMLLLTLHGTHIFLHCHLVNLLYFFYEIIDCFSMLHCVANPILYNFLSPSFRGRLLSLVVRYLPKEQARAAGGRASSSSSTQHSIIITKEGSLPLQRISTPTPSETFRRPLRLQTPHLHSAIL
Sequence of UniProt Q9ERE3 (Q9ERE3 whole entry): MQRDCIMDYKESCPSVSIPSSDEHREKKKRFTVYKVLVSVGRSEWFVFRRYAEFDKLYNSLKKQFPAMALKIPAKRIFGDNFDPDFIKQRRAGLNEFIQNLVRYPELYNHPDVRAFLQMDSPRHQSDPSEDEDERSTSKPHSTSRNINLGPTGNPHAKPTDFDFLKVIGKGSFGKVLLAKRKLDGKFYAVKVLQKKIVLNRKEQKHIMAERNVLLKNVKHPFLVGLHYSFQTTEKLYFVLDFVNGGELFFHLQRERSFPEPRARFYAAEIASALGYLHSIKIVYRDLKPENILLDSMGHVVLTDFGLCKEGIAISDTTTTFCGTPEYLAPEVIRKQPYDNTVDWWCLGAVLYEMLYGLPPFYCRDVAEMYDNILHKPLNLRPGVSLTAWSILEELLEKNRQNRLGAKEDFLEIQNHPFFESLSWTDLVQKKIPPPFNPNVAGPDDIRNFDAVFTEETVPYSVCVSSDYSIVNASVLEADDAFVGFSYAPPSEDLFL
Sequence of UniProt O70291 (O70291 whole entry): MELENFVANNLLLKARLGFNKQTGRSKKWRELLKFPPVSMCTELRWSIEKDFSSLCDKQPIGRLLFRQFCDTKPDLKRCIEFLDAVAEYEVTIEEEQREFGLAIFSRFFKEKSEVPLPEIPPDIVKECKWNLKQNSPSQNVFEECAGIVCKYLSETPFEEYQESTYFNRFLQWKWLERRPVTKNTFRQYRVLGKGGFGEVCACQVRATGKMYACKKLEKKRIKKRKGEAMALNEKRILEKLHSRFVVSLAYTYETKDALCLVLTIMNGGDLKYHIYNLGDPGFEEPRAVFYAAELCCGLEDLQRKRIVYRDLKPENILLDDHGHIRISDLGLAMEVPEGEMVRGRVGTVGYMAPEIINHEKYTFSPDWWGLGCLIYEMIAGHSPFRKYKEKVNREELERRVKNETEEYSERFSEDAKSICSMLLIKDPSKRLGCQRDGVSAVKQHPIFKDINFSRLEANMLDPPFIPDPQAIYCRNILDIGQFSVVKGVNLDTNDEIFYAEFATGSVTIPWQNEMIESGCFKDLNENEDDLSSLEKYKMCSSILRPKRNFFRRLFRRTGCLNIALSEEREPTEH
Sequence of UniProt Q9CYH2 (Q9CYH2 whole entry): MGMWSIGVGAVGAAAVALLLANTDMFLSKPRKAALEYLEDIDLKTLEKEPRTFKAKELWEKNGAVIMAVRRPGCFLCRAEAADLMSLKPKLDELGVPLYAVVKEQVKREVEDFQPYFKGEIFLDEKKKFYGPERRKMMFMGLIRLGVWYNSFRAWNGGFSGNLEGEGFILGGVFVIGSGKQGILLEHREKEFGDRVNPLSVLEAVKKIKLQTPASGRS
Sequence of UniProt P11440 (P11440 whole entry, looked up): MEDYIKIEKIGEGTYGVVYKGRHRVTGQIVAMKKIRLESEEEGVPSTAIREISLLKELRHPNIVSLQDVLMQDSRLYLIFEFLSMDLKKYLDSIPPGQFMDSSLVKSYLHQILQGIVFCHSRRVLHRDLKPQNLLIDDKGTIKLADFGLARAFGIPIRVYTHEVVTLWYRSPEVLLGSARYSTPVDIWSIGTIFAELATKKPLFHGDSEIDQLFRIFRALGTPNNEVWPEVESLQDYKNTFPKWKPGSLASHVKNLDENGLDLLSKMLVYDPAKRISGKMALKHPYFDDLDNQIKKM
Sequence of UniProt Q9QVP9 (Q9QVP9 whole entry, looked up): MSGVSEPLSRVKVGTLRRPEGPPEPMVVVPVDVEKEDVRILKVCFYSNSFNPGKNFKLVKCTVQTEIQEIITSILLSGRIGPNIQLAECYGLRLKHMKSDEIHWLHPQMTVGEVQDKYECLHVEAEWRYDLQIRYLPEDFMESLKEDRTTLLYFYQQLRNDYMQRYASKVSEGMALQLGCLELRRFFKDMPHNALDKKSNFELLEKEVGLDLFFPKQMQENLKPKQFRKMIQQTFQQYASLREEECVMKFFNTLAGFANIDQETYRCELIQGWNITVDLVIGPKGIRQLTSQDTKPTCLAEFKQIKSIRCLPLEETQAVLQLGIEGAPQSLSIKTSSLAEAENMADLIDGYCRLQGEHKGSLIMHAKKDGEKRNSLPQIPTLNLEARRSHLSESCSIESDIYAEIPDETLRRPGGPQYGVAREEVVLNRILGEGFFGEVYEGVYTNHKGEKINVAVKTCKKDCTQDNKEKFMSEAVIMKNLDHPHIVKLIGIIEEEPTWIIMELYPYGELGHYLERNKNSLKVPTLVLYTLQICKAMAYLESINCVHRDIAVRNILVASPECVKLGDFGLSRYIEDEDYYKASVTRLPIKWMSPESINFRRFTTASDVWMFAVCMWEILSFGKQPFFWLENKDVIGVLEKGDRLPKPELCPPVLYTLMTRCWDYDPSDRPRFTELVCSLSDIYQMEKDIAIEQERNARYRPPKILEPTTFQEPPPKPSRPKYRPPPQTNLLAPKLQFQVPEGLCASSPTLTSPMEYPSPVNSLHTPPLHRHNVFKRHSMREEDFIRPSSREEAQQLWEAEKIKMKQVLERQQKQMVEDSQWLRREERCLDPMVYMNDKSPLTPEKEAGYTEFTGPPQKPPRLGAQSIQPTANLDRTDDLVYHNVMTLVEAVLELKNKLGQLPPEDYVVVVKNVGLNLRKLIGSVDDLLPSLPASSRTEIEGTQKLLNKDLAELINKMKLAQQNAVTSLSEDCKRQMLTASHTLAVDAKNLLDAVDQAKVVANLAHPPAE
Sequence of UniProt Q8CIM7 (Q8CIM7 whole entry): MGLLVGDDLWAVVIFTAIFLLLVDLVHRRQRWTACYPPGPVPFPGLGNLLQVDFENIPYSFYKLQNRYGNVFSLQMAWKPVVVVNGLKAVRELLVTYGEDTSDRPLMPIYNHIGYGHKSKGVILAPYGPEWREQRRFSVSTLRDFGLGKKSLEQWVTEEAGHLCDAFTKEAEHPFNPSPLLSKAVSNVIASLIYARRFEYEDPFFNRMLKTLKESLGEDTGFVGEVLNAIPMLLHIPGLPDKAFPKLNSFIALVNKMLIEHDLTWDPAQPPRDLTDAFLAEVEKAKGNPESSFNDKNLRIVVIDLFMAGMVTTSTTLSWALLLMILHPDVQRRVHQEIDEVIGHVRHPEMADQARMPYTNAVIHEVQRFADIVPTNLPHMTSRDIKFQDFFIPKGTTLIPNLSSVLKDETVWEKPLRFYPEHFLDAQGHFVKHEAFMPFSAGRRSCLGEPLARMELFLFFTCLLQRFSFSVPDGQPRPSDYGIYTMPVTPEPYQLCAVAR
Sequence of UniProt Q00623 (Q00623 whole entry): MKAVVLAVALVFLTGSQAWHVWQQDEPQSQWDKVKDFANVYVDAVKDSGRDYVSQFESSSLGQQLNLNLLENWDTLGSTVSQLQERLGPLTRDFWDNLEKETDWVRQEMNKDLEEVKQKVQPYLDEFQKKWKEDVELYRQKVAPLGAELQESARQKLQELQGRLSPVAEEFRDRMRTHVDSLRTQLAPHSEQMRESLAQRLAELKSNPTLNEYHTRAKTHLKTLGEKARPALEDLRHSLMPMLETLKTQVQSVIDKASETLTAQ
Sequence of UniProt Q61268 (Q61268 whole entry): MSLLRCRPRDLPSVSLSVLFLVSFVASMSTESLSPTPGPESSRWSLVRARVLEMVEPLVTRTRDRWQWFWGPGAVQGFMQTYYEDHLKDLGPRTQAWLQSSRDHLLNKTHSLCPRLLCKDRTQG
Sequence of UniProt O70589 (O70589 whole entry): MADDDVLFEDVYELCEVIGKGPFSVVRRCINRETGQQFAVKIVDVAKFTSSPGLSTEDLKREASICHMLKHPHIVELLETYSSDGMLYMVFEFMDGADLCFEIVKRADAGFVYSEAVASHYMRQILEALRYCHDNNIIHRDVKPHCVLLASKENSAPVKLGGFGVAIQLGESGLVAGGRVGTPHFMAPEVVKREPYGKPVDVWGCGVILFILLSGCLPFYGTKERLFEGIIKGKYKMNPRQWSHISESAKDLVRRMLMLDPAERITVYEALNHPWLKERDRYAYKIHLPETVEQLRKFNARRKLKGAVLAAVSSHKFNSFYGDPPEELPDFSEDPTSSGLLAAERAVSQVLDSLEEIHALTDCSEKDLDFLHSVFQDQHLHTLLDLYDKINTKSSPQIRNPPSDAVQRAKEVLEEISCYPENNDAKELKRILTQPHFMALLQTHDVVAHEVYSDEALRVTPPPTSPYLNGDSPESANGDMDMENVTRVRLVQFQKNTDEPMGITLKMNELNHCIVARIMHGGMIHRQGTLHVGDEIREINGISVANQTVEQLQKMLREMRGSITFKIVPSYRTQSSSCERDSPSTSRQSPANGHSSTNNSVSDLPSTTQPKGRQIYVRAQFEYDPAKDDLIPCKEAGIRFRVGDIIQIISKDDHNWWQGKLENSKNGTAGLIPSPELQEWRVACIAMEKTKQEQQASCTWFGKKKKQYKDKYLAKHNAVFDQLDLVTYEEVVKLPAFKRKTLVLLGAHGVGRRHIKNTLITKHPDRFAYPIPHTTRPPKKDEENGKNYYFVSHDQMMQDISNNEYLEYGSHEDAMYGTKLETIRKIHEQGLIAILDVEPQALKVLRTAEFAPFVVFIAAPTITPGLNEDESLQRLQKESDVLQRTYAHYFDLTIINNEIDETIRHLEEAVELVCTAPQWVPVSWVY
Sequence of UniProt P56395 (P56395 whole entry): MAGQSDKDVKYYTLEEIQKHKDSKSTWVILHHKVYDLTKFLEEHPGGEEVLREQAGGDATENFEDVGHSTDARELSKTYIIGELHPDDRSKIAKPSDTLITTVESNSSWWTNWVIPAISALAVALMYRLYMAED

Point of comparison: “UniProt Q9CZW6 (peptide sequence: GASWLGKR, peptide start residue: 64)”, log2 fold change -0.952. Against it:
- UniProt Q9CZW4 (peptide sequence: ALDFGNGLQMLGQKPK, peptide start residue: 144) — higher, 0.538
- UniProt Q00623 (peptide sequence: TQLAPHSEQMR, peptide start residue: 184) — higher, 0.455
- UniProt P56395 (peptide sequence: YYTLEEIQK, peptide start residue: 11) — higher, 0.367
- UniProt Q8CIM7 (peptide sequence: GNPESSFNDKNLR, peptide start residue: 287) — higher, -0.562
- UniProt P36552 (peptide sequence: NPYAPTMHFNYR, peptide start residue: 240) — higher, -0.601
- UniProt Q9ERE3 (peptide sequence: PTDFDFLK, peptide start residue: 32) — lower, -2.47
- UniProt Q64310 (peptide sequence: SMFAGVPTMR, peptide start residue: 140) — higher, 0.247
- UniProt O70291 (peptide sequence: DLKPENILLDDHGHIR, peptide start residue: 311) — lower, -1.62
- UniProt P11440 (peptide sequence: IGEGTYGVVYK, peptide start residue: 10) — lower, -2.03
- UniProt P14576 (peptide sequence: SAIDLEEMASGLNKRK, peptide start residue: 58) — higher, 0.95
- UniProt P22907 (peptide sequence: ELENALEKNEVDLVVHSLK, peptide start residue: 80) — within 0.2 log units, -0.802
- UniProt Q9ERK4 (peptide sequence: LLQAFLER, peptide start residue: 707) — higher, 0.291
- UniProt Q9CYH2 (peptide sequence: LGVWYNSFR, peptide start residue: 145) — lower, -2.12
- UniProt Q61161 (peptide sequence: GLHHLHSQGK, peptide start residue: 123) — lower, -1.65
- UniProt Q9DCW4 (peptide sequence: VDLLFLGK, peptide start residue: 117) — higher, 0.27
- UniProt Q8VI63 (peptide sequence: ITDFEFK, peptide start residue: 35) — higher, 0.579
- UniProt P18653 (peptide sequence: ADPSQFELLK, peptide start residue: 57) — lower, -1.44
- UniProt O70589 (peptide sequence: FTSSPGLSTEDLKR, peptide start residue: 48) — lower, -2.83
- UniProt Q9QVP9 (peptide sequence: CWDYDPSDRPR, peptide start residue: 661) — lower, -1.22
- UniProt Q61268 (peptide sequence: TQAWLQSSR, peptide start residue: 94) — higher, 0.77
- UniProt Q99LB7 (peptide sequence: AYGIESHVLSPAETK, peptide start residue: 175) — higher, -0.446
- UniProt Q6ZWQ0 (peptide sequence: INDRWQHLFDVIGSR, peptide start residue: 5986) — higher, 0.927
- UniProt P43142 (peptide sequence: YLPKEQAR, peptide start residue: 334) — higher, -0.325
- UniProt P35917 (peptide sequence: VLGHGAFGK, peptide start residue: 850) — higher, 1.38
- UniProt Q9Z2B9 (peptide sequence: KIPAPFRPQIR, peptide start residue: 313) — lower, -1.34
